Where “and” joins values, the source holds several entries; their conditions need not be identical. Identical values can stand only once. Results filed as inconclusive are left out. Calls of active or inactive are those of the source. Unless noted, the call rests on the fitted dose curve; in most records, active means well fitted curve in the direction sought with a large enough effect; inconclusive means small, poorly fitted or top-dose-only effect, or another doubt; inactive means no such curve, though single readings can be large; an effect the other way counts as inactive or inconclusive.
What was measured:
[1] = qHTS assay for small molecule antagonists of the retinoid-related orphan receptor gamma (ROR-gamma) signaling pathway - cell viability counter screen (AID 720652; active means well fitted curve in the direction sought with a large enough effect in the repeat runs; an effect the other way counts as inactive or inconclusive;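 further: CHO reporter cells with doxycycline-induced ROR-gamma expression; series mostly up to about 92 µM; compound exposure lasted 16 hr before ATP read; on the % scale 0 is the no-effect control and ±100 the full control effect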)
Procedure, shortened: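 Steps: seed CHO cells bearing TET-inducible ROR and ROR response element-luciferase; rest 5 hr at 37 C; add compound, then doxycycline; incubate 16 hr; add CellTiter-Glo and read luminescence as ATP-based viability.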

[2] = biological target: Arylsulfatase A (Homo sapiens) (UniProt P15289); assay: qHTS screen for enhancers of Arylsulfatase A (ASA1): LOPAC Validation Assay (AID 720538); further: potency means the concentration at half of the fitted maximal effect
Procedure, shortened: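 SV40-transformed fibroblasts from an MLD patient (ASA-I179S) were treated with compound for 48 h at 37 C. They were then lysed with 0.5 mM pNCS substrate (final) for 14 h at room temperature and stopped with NaOH; signal read by fluorescence (Ex 525/Em 598 nm), with increase denoting enhanced activity.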

[3] = qHTS for Activators of Parkin Expression: LOPAC Validation Assay (NLuc Reporter) (AID 720572; further: potency means the concentration at half of the fitted maximal effect)
Procedure, shortened: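 NLuc signal, read 10 min after reagent and following a prior FLuc read, is normalized to DMSO (0) and positive controls (100%). Cells: neuronal Parkin-promoter coincidence reporter line; compounds tested 7-point, 24 h, 37 C, 5% CO2.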

[4] = qHTS for Activators of Parkin Expression: LOPAC Validation Assay (FLuc Reporter) (AID 720573)
Procedure, shortened: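 Neuronal cell line stably expressing FLuc/NLuc coincidence reporter under the Parkin promoter, 1,500 cells/well, dosed 24 h after seeding in 7-point series for 24 h at 37 C. FLuc luminescence read; normalized to DMSO and positive control (100%).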

[5] = biological target: T1, Hexokinase-4 (Homo sapiens) + Glucokinase regulatory protein (Homo sapiens) (UniProt P35557+Q14397); assay: qHTS assay for inhibitors of recombinant human GCK-GKRP interaction: Diaphorase-coupled assay (AID 743205)
Procedure, shortened: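 Compounds pre-incubated 20 min with substrate, then 10 nM GST-GCK with 10 nM FLAG-GKRP added. GCK activity coupled via G6PDH and diaphorase to resorufin (5 mM glucose, 0.4 mM ATP, 0.15 mM NADP+, pH 7.6), read kinetically over 30 minutes at Ex 525/Em 590 nm.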

[6] = biological target: T1, Hexokinase-4 (Homo sapiens) + Glucokinase regulatory protein (Homo sapiens); assay: qHTS assay for inhibitors of recombinant human GCK-GKRP interaction: ADP-Glo assay (AID 743206);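 further: plate controls were DMSO plus enzyme for no effect and no enzyme for full effect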
Procedure, shortened: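 Pin-transferred compounds meet a 15 nM GST-GCK/15 nM FLAG-GKRP/2 uM S6P mix (dispense concentrations). ATP is then added to 0.4 mM final with 5 mM glucose, and the reaction runs 60 min at room temperature. ADP is quantified luminescently.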

[7] = biological target: T1, Hexokinase-4 (Homo sapiens) + Glucokinase regulatory protein (Homo sapiens); assay: qHTS assay for inhibitors of recombinant human GCK-GKRP interaction: HTRF assay (AID 743207);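 further: 0% = DMSO with GCK present and -100% = DMSO wells lacking GCK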
Procedure, shortened: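 HTRF binding of 5 nM GST-GCK and 5 nM FLAG-GKRP with 2 uM S6P in pH 7.1 Hepes buffer (MgCl2, KCl, DTT, Tween 20, BSA). Anti-FLAG XL665 and anti-GST donor added, 60 min at room temperature; 665/615 nm read, normalized to with- and without-GCK controls.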

[8] = qHTS for compounds that reverse cellular toxicity of Amyloid beta (A-beta) peptide in yeast: LOPAC Validation Assay (AID 720559);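 further: plate controls were DMSO for no effect and equimolar ferric chloride plus clioquinol rescue for full effect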
Procedure, shortened: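 Yeast expressing toxic A-beta grown with pinned compounds at 30 C for 48 hr. Growth measured as absorbance at 600 nm; data normalized to DMSO and to an equimolar FeCl3/clioquinol mixture as positive control.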

[9] = qHTS assay for small molecule agonists of the antioxidant response element (ARE) signaling pathway measured by Nrf2-dependant transcriptional activity (AID 720636; active means well fitted curve in the direction sought with a large enough effect in the repeat runs; an effect the other way counts as inactive or inconclusive;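 further: HepG2 cells with an ARE-driven luciferase reporter; % of control where 0% means no effect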)
Procedure, shortened: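 ONE-Glo luminescence, read 30 min after reagent addition at room temperature, reflected ARE reporter activity in HepG2 cells that had been incubated with compound for 16 hr at 37 C in 1% dialyzed FBS.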

[10] = qHTS assay for small molecule agonists of the antioxidant response element (ARE) signaling pathway measured by Nrf2-dependant transcriptional activity - cell viability counter screen (AID 720653; active means well fitted curve in the direction sought with a large enough effect in the repeat runs; an effect the other way counts as inactive or inconclusive; further: on the % scale 0 is the no-effect control and ±100 the full control effect); details: ARE-bla HepG2 viability, CellTiter-Glo ATP luminescence, 16 h; max response: stronger effect = lower value
Procedure, shortened: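 ARE-bla HepG2 cells treated with compounds for 16 h at 37C; this counter screen measures viability as intracellular ATP by CellTiter-Glo luminescence after 30 min at room temperature.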

Sequence of Arylsulfatase A (Homo sapiens) (P15289 whole entry, looked up): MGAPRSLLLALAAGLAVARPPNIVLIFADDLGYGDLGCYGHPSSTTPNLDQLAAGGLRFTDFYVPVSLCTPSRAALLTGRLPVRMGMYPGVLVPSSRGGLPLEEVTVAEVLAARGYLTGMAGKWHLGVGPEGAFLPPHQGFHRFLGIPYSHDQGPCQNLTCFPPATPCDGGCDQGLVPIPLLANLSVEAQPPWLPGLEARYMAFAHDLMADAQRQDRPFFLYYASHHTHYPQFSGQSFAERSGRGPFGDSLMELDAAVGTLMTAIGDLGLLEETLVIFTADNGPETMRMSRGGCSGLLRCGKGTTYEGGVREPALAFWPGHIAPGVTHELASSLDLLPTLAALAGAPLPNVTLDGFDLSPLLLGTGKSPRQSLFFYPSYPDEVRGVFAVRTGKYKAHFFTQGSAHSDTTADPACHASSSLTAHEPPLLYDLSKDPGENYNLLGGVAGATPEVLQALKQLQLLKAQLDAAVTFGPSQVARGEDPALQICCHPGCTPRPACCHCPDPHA
T1 sequence (P35557 whole entry, looked up): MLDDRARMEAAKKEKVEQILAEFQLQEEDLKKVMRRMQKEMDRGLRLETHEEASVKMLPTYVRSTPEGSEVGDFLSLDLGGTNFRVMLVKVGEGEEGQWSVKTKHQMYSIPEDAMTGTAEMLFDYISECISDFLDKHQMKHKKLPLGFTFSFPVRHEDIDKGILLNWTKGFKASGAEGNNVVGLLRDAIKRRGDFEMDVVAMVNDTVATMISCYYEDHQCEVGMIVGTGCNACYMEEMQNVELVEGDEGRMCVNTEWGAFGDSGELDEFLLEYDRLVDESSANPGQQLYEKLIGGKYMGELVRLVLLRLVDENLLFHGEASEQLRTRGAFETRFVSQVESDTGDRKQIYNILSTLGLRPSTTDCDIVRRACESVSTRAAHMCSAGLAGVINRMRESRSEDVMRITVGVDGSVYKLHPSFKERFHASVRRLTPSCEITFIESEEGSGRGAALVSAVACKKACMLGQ
T1 sequence (Q14397 whole entry, looked up): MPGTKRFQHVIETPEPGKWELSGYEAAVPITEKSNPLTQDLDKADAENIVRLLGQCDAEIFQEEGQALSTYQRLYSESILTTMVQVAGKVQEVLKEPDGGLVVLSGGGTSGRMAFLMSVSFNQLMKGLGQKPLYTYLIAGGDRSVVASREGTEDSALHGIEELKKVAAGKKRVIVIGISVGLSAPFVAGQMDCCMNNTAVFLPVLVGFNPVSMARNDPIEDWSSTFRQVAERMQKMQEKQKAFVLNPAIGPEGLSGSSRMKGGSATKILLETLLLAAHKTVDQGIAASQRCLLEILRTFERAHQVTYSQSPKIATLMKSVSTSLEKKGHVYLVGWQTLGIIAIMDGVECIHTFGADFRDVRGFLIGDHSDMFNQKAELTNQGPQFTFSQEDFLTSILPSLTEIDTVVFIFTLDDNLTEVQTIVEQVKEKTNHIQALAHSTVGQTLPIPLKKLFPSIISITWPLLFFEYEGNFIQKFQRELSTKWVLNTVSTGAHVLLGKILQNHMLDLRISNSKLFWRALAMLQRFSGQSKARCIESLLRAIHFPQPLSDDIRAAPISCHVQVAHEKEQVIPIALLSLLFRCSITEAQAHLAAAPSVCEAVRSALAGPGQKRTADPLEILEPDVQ

CCCCNC(=O)NS(=O)(=O)c1ccc(C)cc1
inactive: outcome [1]

Cc1nc2sccn2c(=O)c1CCN1CCC(=C(c2ccc(F)cc2)c2ccc(F)cc2)CC1
inactive: Potency [2] | Potency [3] | outcome [4] | outcome [5] | outcome [6] | Potency [7]

CC(C)(C)NCC(O)c1cc(O)cc(O)c1 (centres undefined)
inactive: Potency [2] | Potency [3] | outcome [4] | outcome [5] | outcome [6] | Potency [7]

CO[C@@]1(NC(=O)CSCC#N)C(=O)N2C(C(=O)O)=C(CSc3nnnn3C)CS[C@@H]21
inactive: Potency [2] | Potency [3] | outcome [4] | outcome [5] | outcome [6]

CN(C)CC/C=C1\c2ccccc2COc2ccccc21
inactive: Potency [2] | outcome [8] | outcome [4] | outcome [5] | outcome [6] | Potency [7]

CN1C(=O)CC[C@H]1c1cccnc1
inactive: Potency [2] | outcome [8] | Potency [3] | outcome [5] | outcome [6] | Potency [7]

CCN(CC)CC(=O)Nc1c(C)cccc1C
inactive: Potency [2] | outcome [8] | outcome [4] | outcome [5] | outcome [6] | Potency [7]

CCO/C([O-])=N/c1c[n+](N2CCOCC2)no1
inactive: Potency [2] | outcome [8] | Potency [3] | outcome [5] | outcome [6] | Potency [7]

CCCN(CCC)C(=O)C(CCC(=O)O)NC(=O)c1ccccc1 (centres undefined)
inactive: Potency [2] | Potency [3] | outcome [4] | outcome [5] | outcome [6] | Potency [7]

CCN(Cc1ccncc1)C(=O)C(CO)c1ccccc1 (centres undefined)
inactive: Potency [2] | outcome [8] | outcome [5] | outcome [6] | Potency [7]

O=C(O)CP(=O)(O)O
inactive: Potency [2] | outcome [8] | Potency [3] | outcome [5] | outcome [6] | Potency [7]

COc1ccc(CN(CCN(C)C)c2ccccn2)cc1
inactive: Potency [2] | Potency [3] | outcome [4] | outcome [9] | outcome [1] | max response [10] -3.41% | outcome [5] | outcome [6] | Potency [7]

NC(=O)N1c2ccccc2C=Cc2ccccc21
inactive: Potency [2] | outcome [8] | outcome [9] | outcome [1] | max response [10] -1.67% and -8.32% | outcome [5] | outcome [6] | Potency [7]

NC(N)=NC(=O)Cc1c(Cl)cccc1Cl
inactive: Potency [2] | outcome [8] | outcome [5] | outcome [6]

c1cnc(N2CCN(Cc3ccc4c(c3)OCO4)CC2)nc1
inactive: Potency [2] | outcome [8] | outcome [4] | outcome [5] | outcome [6] | Potency [7]

CCCCNc1ccc(C(=O)OCCN(C)C)cc1
inactive: Potency [2] | outcome [8] | outcome [4] | outcome [5] | outcome [6]

CN(C(=O)CCCOc1ccc2[nH]c(=O)ccc2c1)C1CCCCC1
inactive: Potency [2] | Potency [3] | outcome [4] | outcome [5] | outcome [6] | Potency [7]

CCOC(=O)C1=C(C)NC(C)=C(C(=O)OC)C1c1cccc(Cl)c1Cl (centres undefined)
active: Potency [3] 2.59 µM
inactive: Potency [2] | outcome [4] | outcome [5] | outcome [6]

COCCCC/C(=N\OCCN)c1ccc(C(F)(F)F)cc1
inactive: Potency [2] | outcome [8] | Potency [3] | outcome [5] | outcome [6] | Potency [7]

NC(=O)c1cn(Cc2c(F)cccc2F)nn1
inactive: Potency [2] | outcome [8] | outcome [5] | outcome [6] | Potency [7]

Cc1nc2ccccn2c(=O)c1CCN1CCC(C(=O)c2ccc(F)cc2)CC1
inactive: outcome [8] | Potency [3] | outcome [5] | outcome [6] | Potency [7]
active: Potency [2] 19 µM

COCCOC(=O)C1=C(C)NC(C)=C(C(=O)OC(C)C)C1c1cccc([N+](=O)[O-])c1 (centres undefined)
inactive: Potency [2] | outcome [8] | outcome [5] | outcome [6] | Potency [7]

CC(=O)Oc1cc(C(C)C)c(OCCN(C)C)cc1C
inactive: Potency [2] | outcome [8] | outcome [4] | outcome [5] | outcome [6] | Potency [7]

COC(=O)C1=C(C)NC(C)=C(C(=O)OCCN(C)Cc2ccccc2)C1c1cccc([N+](=O)[O-])c1 (centres undefined)
inactive: Potency [2] | outcome [8] | outcome [4]

Cc1nc2c([nH]1)c(=O)n(C)c(=O)n2Cc1ccco1
inactive: Potency [2] | outcome [8] | outcome [4] | outcome [5] | outcome [6] | Potency [7]

CC(=O)OC(C)C[N+](C)(C)C (centres undefined)
inactive: Potency [2] | Potency [3] | outcome [4] | outcome [5] | outcome [6] | Potency [7]

Cc1scc2c1N(C(=O)CN1CCN(C)CC1)c1ccccc1NC2=O
inactive: Potency [2] | outcome [8] | Potency [3] | outcome [5] | outcome [6] | Potency [7]

CCCOc1ccccc1-c1nc2n[nH]nc2c(=O)[nH]1
inactive: Potency [2] | outcome [8] | outcome [5] | outcome [6] | Potency [7]

COc1cc(Cc2cnc(N)nc2N)cc(OC)c1OC
inactive: Potency [2] | Potency [3] | outcome [4] | outcome [9] | outcome [1] | max response [10] 0.934%

NS(=O)(=O)c1cc2c(cc1Cl)NC(C1CC3C=CC1C3)NS2(=O)=O (centres undefined)
inactive: Potency [2] | outcome [8] | outcome [4] | outcome [5] | outcome [6] | Potency [7]

CN/C(=C\[N+](=O)[O-])NCCSCc1ccc(CN(C)C)o1
inactive: Potency [2] | outcome [8] | outcome [4]

C[N+](C)(C)CCOC(=O)CCC(=O)OCC[N+](C)(C)C
inactive: Potency [2] | outcome [8] | outcome [5] | outcome [6]

COc1ccc([C@@H]2Sc3ccccc3N(CCN(C)C)C(=O)[C@@H]2OC(C)=O)cc1
inactive: Potency [2] | outcome [8] | outcome [5] | outcome [6] | Potency [7]

CCCCCCCC/C=C\CCCCCCCC(=O)NCc1ccc(O)c(OC)c1
inactive: Potency [2] | outcome [8] | outcome [4] | outcome [5] | outcome [6]

NC(N)=N/N=C/c1c(Cl)cccc1Cl
inactive: Potency [2] | outcome [8] | Potency [3] | outcome [5] | outcome [6] | Potency [7]

CCOC(=O)C1=C(C)NC(C)=C(C(=O)OC)C1c1cccc([N+](=O)[O-])c1 (centres undefined)
inactive: Potency [2] | outcome [8] | outcome [4] | outcome [5] | outcome [6] | Potency [7]

CN(C)C/C=C(/c1ccc(Br)cc1)c1cccnc1
inactive: Potency [2] | outcome [8] | outcome [4] | outcome [5] | outcome [6] | Potency [7]

Nc1nc(N)c2nc(-c3ccccc3)c(N)nc2n1
inactive: outcome [1]
